From PubChem
The list is not random: actives were taken first. Their share in the collection is about 8.9%.
ALDH1A1 block: inhibitors of human aldehyde dehydrogenase 1A1; P00352; Purified ALDH1A1, NADH fluorescence, propionaldehyde substrate; Potency, µM (titrated, usually from 75.3 µM), hits mostly inhibitors; 220,000 tested, 7.3% active; active = well fitted inhibition curve with a large enough effect, not every such curve was filed as active; inconclusive = small, poorly fitted or top-dose-only effect, or another doubt; inactive = no such curve, though single readings can be large or run the other way
12-hLO inh: blocks human 12-lipoxygenase activity. P18054. purified 12-hLO, xylenol orange hydroperoxide absorbance. Potency, µM (top dose mostly 57.1 µM), usual class: inhibitors. 150,000 tested, 0.12% active; note: nearly all actives have a fitted effect of over 55% in size
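150 nM 12hLO, 25 mM Hepes pH 7.0 + 0.01% Triton X-100; cpd preinc 15 min RT; 40 uM arachidonic acid, 30 min RT; Fe-XO 30 min; A573/A405 ratio as read-out.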
IMPase Li inh: membrane-permeable IMPase blocker, potentiated with lithium; CHO-M1 cells, IP1 TR-FRET (IP-One), carbachol + lithium; Potency, µM (top dose mostly 59.4 µM), actives largely listed as inhibitors; 210,000 tested, 0.35% active; AID 1457;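 note: IP1 builds up when IMPase is blocked and the TR-FRET signal falls; nearly all actives have a fitted effect of over 50% in size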
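IP1 accumulation measured by competitive TR-FRET in lysed CHO-M1 cells after 30 min compound exposure at 37C, with a small lithium addition to potentiate weak responses. Hill-equation AC50 from ratio and donor-channel data.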
IMPase inh: IMPase inhibition in cells | P97697 | CHO-M1 cells, IP1 accumulation, HTRF TR-FRET ratio | inhibition (IP1 accumulation), % at 46.1 µM | 120,000 tested, under 10 active; active = well fitted curve in the direction sought with a large enough effect in the signal ratio, not every such curve was filed as active; inconclusive = small, poorly fitted or top-dose-only effect, or a change in a side signal; inactive = no such curve, though single readings can be large or run the other way; the % refers to the signal ratio;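 note: cells stimulated with carbachol in lithium chloride buffer; higher means more IMPase inhibition seen as more IP1 and lower FRET ratio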
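CHO-M1 cells (CHO stably expressing M1 receptor), compound up to 46 uM final, stimulated with carbachol (50 uM as added) in buffer with 50mM LiCl, pH 7.4, 30 min at 37C. Cytosolic IP1 read by TR-FRET; AC50 from Hill fits.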
NPSR antag: neuropeptide S receptor (human) antagonism, cAMP | Q6W5P4 | CHO-NPSR cells, cAMP TR-FRET, antagonist mode | Potency, µM (titrated, usually from 38.3 µM), actives largely listed as inhibitors | 220,000 tested, 1% active | AID 1461; note: nearly all actives have a fitted effect of over 50% in size
Target sequence (Q6W5P4 whole entry, looked up): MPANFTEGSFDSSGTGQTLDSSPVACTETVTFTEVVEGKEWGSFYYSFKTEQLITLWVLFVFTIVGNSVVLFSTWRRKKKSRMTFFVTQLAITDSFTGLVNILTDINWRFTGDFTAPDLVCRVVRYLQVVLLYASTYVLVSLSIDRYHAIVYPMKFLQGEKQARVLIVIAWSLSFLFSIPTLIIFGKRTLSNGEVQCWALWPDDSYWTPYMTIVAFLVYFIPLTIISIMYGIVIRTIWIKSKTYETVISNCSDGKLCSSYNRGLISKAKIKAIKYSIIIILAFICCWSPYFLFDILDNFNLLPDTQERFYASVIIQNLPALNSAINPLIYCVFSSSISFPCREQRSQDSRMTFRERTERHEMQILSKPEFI
HPGD inh: HPGD (human) dehydrogenase inhibition; purified HPGD, NADH fluorescence kinetic, PGE2 substrate; Potency, µM, usual class: inhibitors; 150,000 tested, 4.3% active; AID 894; active = well fitted inhibition curve with a large enough effect, not every such curve was filed as active; inconclusive = small, poorly fitted or top-dose-only effect, or another doubt; inactive = no such curve, though single readings can be large or run the other way
Target sequence (P15428 whole entry, looked up): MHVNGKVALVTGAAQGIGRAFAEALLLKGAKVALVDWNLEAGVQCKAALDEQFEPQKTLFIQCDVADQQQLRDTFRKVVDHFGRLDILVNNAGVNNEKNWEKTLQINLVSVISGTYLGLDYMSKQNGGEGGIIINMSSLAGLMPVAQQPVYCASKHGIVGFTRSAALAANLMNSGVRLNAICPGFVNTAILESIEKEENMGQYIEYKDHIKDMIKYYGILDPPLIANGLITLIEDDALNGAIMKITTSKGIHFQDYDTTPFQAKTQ
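20 nM HPGD preincubated 15 min at room temperature with compound in 50 mM Tris-HCl pH 8, 0.01% Tween 20. Started with 1 mM NAD+ and 30 uM prostaglandin E2; NADH fluorescence (360/450 nm) read 5 times over 30-s intervals, last minus first.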
A number is an active result; . = inactive; ? = inconclusive; / = no result given; [ ] = another dose, or the depositor's remark. Unless noted, calls come from the whole dose curve; as a rule, active = well fitted curve in the direction sought with a large enough effect; inconclusive = small, poorly fitted or top-dose-only effect, or another doubt; inactive = no such curve, though single readings can be large; an effect the other way counts as inactive or inconclusive.

SMILES	ALDH1A1 block	12-hLO inh	IMPase Li inh	IMPase inh	NPSR antag	HPGD inh
CC1=C(/C=C/C(C)=C/C=C/C(C)=C/C(=O)O)C(C)(C)CCC1O (stereo unspecified)	6.3µM	/	.	/	/	/
O=C(COC(=O)c1cc(S(=O)(=O)N2CCOCC2)ccc1Cl)Nc1ccc2c(c1)OCO2	?	.	.	.	.	.
S=C(c1ccc(Br)cc1)N1CCN(Cc2ccccc2)CC1	?	.	.	.	.	32µM
Nc1ccccc1S(=O)(=O)NC1=NCCCCC1	.	.	.	/	.	.
Cc1cc(NC(=O)CSc2nnnn2-c2ccccc2)no1	16µM	/	.	/	.	/
Cc1ccccc1-n1nnnc1SCc1csc(-c2ccccc2)n1	7.94µM	.	.	.	.	.
CCO[C@H]1OC(C(=O)N2CCCCCCC2)=C[C@@H](c2coc3ccccc3c2=O)[C@@H]1CCCO	.	/	.	/	.	/
CCn1nccc1C(=O)NC1=C(C#N)CCC1	?	.	.	.	.	.
Cc1ccc(C2=NN(C(=O)CCl)C(c3cccs3)C2)o1 (stereo unspecified)	1.3µM	.	/	.	?	/
CC(C)(C)C(=O)NC(=S)Nc1ccccc1N1CCCC1	.	/	.	/	.	/
CCOC(=O)c1sc(=S)n(-c2ccc(C)cc2)c1SC	22µM	.	.	.	?	?
CC(C)Cn1c(N)c(C=O)c(=O)n(C)c1=O	.	/	.	/	.	/
COC(=O)c1cc(=O)n(Cc2ccc3c(c2)OCO3)c(=Nc2ccc(F)cc2)s1	?	.	.	.	?	.
Nc1nc(-c2cccs2)c(NC(=O)c2ccccc2)s1	20µM	.	.	.	.[7.67 µM]	.
O=C(CCl)Nc1ccc2c(c1)OCO2	1.6µM	/	.	/	.	/
COc1cccc(NC(=O)CNC(=O)c2ccc(F)cc2)c1	.	.	.	.	.	.
CC1(C)OC(=O)C(=CNc2ccccc2)C(=O)O1	?	.	.	.	.	.
O=C(O)c1ccccc1C(=O)Nc1ccccc1	?	.	.	.	.	.
O=C(CN1CCCC1)NCC(=O)Nc1ccc(F)cc1	.	/	.	/	.	/
CC(C1CC1)N(Cc1ccccc1)C(=O)NC(=O)c1ccccc1 (stereo unspecified)	.	/	.	/	.	/
CCN(CC)C(=O)C1CCN(CC2CC=CCC2)CC1 (stereo unspecified)	?	.	.	.	.	.
COc1ccc(NCc2nnc(SCC(=O)Nc3cc(C(F)(F)F)ccc3Cl)o2)cc1	28µM	.	.	.	.	.
O=C(/C=N\O)NCCCNCc1ccccc1	22µM	.	.	.	.	.
Cc1cccc(CSc2nc3c(c(=O)[nH]2)CCCC3)c1	.	.	.	/	.	7.9µM
c1ccc(Sc2ncnc3c2oc2ccccc23)cc1	?	.	.	.	.	32µM
SMILES	ALDH1A1 block	12-hLO inh	IMPase Li inh	IMPase inh	NPSR antag	HPGD inh
CCOc1ccccc1OCc1nn2c(COc3ccccc3)nnc2s1	7.94µM	.	.	.	.	11.2µM
CCCC[C@@H]1CNC(=S)N1CCc1cccc2ccccc12	.	/	.	/	.	/
O=[N+]([O-])c1ccccc1N/N=C/c1cccc(O)c1O	/	/	/	/	.	/
CC1CCN(C(=O)c2cc(-c3ccccc3O)on2)CC1	14.1µM	.	.	.	.	14.1µM
CCOC(=O)CSc1nc2ccccc2n2cnnc12	18µM	.	?	.	.	?
O=C1OCCC1Sc1nnc(-c2cccs2)n1Cc1ccccc1 (stereo unspecified)	20µM	.	.	.	.	.
N=C(c1cccc([N+](=O)[O-])c1)N1CCCCC1	.	/	.	/	.	/
O=C(O)CCCC(=O)Nc1cccc(-c2nc3ccccc3[nH]2)c1	?	.	.	.	.	?
CN(Cc1nc2c(s1)CCCC2)C(=O)CCc1nnc(-c2ccc3c(c2)OCO3)o1	/	/	/	/	.	/
CCCC/C(C)=N/NC(=O)c1cn(-c2ccccc2)nc1-c1ccccc1	0.56µM	.	.	?	.	.
COC(=O)c1ccc(COC(=O)c2ccc(N(C)C)cc2)cc1	25µM	.	.	.	.	?
N#CC1=C(N)SC(N)=C(C#N)C1c1ccnc2ccccc12	?	.	.	.	.	16µM
CCC(Sc1ccc2nnc(-c3cccnc3)n2n1)C(=O)O (stereo unspecified)	.	.	.	.	?	.
CCN1CCc2c(sc(NC(=O)c3ccc(S(=O)(=O)N4CCOCC4)cc3)c2C(=O)OC)C1	.	.	.	.	.	.
NC(=O)/C=C/C(=O)Nc1ccc(Cl)cc1	2.2µM	/	.	/	.	/
O=C(O)c1ccccc1C(=O)Nc1n[nH]c(=S)s1	6.31µM	?	.	.	.	8.91µM
O=C(Nc1nc(-c2ccc3c(c2)OCO3)cs1)C1COc2ccccc2O1 (stereo unspecified)	.	.	.	.	.	.
COc1ccc(-c2nnc3sc(-c4ccco4)nn23)cc1OC	?	.	.	.	?	?
COc1ccc2cc(CN(CCCN3CCOCC3)Cc3nnnn3C3CCCCC3)c(=O)[nH]c2c1	12.6µM	.	.	.	?	.
O=C(Nc1ccc(F)c(Cl)c1)c1ccc2c(=O)n3c(nc2c1)CCCCC3	25.1µM	.	/	.	.	/
CC(/C=C\c1ccccc1)=C/C(=O)O	/	/	/	/	.	/
C=CCNC(=O)C(C#N)c1nc2ccccc2nc1N1CCCCCC1 (stereo unspecified)	?	?	.	.	.	?
O=C(CC(c1ccccc1)c1ccccc1)N1CCN(c2ccccn2)CC1	.	/	.	/	.	/
O=Cc1ccc(OC(=O)c2cccnc2)cc1	5.01µM	/	.	/	.	/
Fc1ccccc1N1CCN(c2nc(-c3cccs3)nc3ccccc23)CC1	?	/	.	/	.	/
CCN(CC)S(=O)(=O)c1cccc(-c2nnc(SCC#N)n2Cc2ccccc2)c1	10µM	.	.	.	.	.
Cc1onc(-c2ccccc2Cl)c1C(=O)Nc1cccnc1	22µM	.	.	.	.	.
CC1CN(c2ncnc3c2oc2ccccc23)CC(C)O1 (stereo unspecified)	.	.	.	.	.	.
O=C(CNC(=O)c1cccs1)OCC(=O)c1ccccc1	.	.	.	.	.	.
